Over roughly 33,000 sequences, “E-score (-0.5 to 0.5)” has its median near -0.056; the highest 2% begin near 0.38. The sample holds the highest values, similar sequences and a random draw of the others, so the mix is not that of the screen.
Each sequence was assayed against Stb4 (UniProt P50104) (assay: PBM E-score (8-mer binding enrichment) (E-score (-0.5 to 0.5)); higher = stronger / more preferred TF binding). Conditions: protein concentration: 200 nM; construct: GST-DNA-binding domain.
Experimental: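 Universal 'all 10-mer' protein binding microarrays (Agilent AMADID 015681) probed with GST-tagged S. cerevisiae TFs (full-length or DBD) made by in vitro transcription/translation (PURExpress), about 100-200 nM. Bound TF was detected with fluorescent anti-GST. Each ungapped 8-mer (which stands for itself and its reverse complement) is scored by the PBM enrichment score (E-score), a modified Wilcoxon-Mann-Whitney statistic from -0.5 to +0.5, computed with the Universal PBM Analysis Suite. Scale: above 0.35 generally sequence-specific binding.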

UniProt P50104, sequence (P50104 whole entry, the tested form may be a part): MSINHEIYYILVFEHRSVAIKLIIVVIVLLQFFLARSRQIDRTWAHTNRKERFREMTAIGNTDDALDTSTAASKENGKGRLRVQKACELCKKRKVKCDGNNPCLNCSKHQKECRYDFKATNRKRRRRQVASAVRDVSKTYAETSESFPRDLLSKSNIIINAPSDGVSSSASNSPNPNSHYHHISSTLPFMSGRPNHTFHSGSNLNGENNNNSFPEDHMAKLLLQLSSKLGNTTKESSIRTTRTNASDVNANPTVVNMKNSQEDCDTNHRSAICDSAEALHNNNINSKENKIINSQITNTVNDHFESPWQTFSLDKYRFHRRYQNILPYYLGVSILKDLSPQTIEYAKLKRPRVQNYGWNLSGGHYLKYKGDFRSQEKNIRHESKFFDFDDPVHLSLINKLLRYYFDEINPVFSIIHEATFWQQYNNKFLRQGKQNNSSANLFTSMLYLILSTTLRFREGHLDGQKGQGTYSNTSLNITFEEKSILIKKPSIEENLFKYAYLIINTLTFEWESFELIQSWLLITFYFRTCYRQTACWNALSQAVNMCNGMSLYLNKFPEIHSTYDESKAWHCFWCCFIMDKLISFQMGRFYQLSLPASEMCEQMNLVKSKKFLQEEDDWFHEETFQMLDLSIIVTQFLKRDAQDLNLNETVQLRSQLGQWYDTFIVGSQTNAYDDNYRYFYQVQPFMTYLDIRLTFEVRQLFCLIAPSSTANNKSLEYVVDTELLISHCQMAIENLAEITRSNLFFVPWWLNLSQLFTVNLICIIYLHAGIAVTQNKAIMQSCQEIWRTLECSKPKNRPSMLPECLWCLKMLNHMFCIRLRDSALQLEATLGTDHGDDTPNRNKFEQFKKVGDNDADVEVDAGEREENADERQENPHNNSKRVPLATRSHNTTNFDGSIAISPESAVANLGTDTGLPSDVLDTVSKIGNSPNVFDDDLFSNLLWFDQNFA

| Sequence | PBM E-score |
| --- | --- |
| AACCGTCT | 0.00908 |
| AGCCGACC | 0.293 |
| ATCGGTAC | 0.329 |
| CGATGGTC | -0.158 |
| ACCCCGAT | 0.266 |
| ATTTCGCA | 0.0506 |
| GCTTCGGA | 0.439 |
| AAATCTCA | -0.0445 |
| AGGGAATA | 0.0561 |
| CGAGCAGC | 0.15 |
| GCTTCCTA | -0.0701 |
| ACCCAGCG | -0.0996 |
| CCGGTAAA | 0.312 |
| CTTCCGTA | 0.379 |
| ACCCGGAA | 0.433 |
| AATACCAT | -0.115 |
| TTGCACAA | -0.231 |
| CCCGAAGC | 0.371 |
| ATATTCCC | 0.32 |
| ACCTCCCT | -0.111 |
| CCCCGAAC | 0.338 |
| GATGCCGC | 0.0124 |
| CGCGGCTC | 0.191 |
| TAGCCTCA | -0.198 |
| CTTTCTGA | -0.25 |

| Sequence | PBM E-score |
| --- | --- |
| ACTGAAAT | -0.18 |
| GACAAAAC | -0.0388 |
| CTCCGTGC | 0.217 |
| GCCCCGGA | 0.385 |
| CGATTAAG | -0.128 |
| CGTGTTTA | -0.00808 |
| ACCTCGAG | -0.0838 |
| CCGCCGAA | 0.4 |
| CTGCGAAC | -0.298 |
| AGTTACTA | -0.103 |
| ATAGCGTC | -0.209 |
| GGTCGGGA | 0.368 |
| CATAGTGG | -0.102 |
| ACTGATCT | -0.0326 |
| CGCCACAA | -0.0226 |
| CAGGGAGA | -0.266 |
| ATTCGGAG | 0.324 |
| CATTCGTA | -0.194 |
| CGTTACTA | -0.124 |
| TGCCGAAA | 0.444 |
| CCGGGTCA | 0.276 |
| AACTTCCT | -0.0245 |
| ACCGAATC | 0.357 |
| CCAACTTC | -0.0561 |
| GAAGGCGA | -0.051 |

| Sequence | PBM E-score |
| --- | --- |
| AGGGTAGA | -0.166 |
| ATTTGGGG | -0.0633 |
| ACCTTCCG | 0.4 |
| AATTCCGG | 0.358 |
| GTCCTGAA | -0.197 |
| CGCCGAGC | 0.39 |
| CCGAAAAA | 0.434 |
| GGTGAGTA | -0.183 |
| GCCGGATA | 0.409 |
| ATCCGACA | 0.442 |
| ACGTCGGA | 0.389 |
| GCCGACCA | 0.207 |
| ATACCGAT | 0.285 |
| ATCGGGAG | 0.367 |
| ATGAAGGG | -0.114 |
| CCAGTTGC | -0.0304 |
| CGAGGATA | 0.0376 |
| ATTTCCGG | 0.426 |
| GTACGGGA | 0.222 |
| GGGTCACA | -0.0305 |
| CACGAAAG | -0.148 |
| GACGGATC | 0.265 |
| ATTCGGAA | 0.456 |
| CTGGAAAA | -0.00258 |
| CGGTCCGA | 0.449 |

| Sequence | PBM E-score |
| --- | --- |
| GTTGCCCA | -0.0723 |
| AACCGAGC | 0.418 |
| TCACGAAA | -0.0978 |
| CGTTCCTA | -0.00632 |
| GCACGGAA | 0.327 |
| ACCCGACC | 0.382 |
| ACCGAAGC | 0.287 |
| CGCCCGAG | 0.328 |
| CACCTCGC | 0.0165 |
| AGATCGGC | 0.189 |
| AATCTCGA | -0.0861 |
| CCATGCGG | -0.0615 |
| CTCGGTAC | 0.383 |
| ATTCTCGA | -0.194 |
| ATCCGAAG | 0.48 |
| ATCTCGGA | 0.461 |
| ACGCTCCA | -0.0409 |
| ACGAAGTA | -0.0487 |
| CAGGCTCG | 0.08 |
| ACCGGATC | 0.353 |
| CTCTCAGC | -0.362 |
| AGTCTCGG | 0.39 |
| CCGCCAAG | -0.059 |
| CTATTGCA | -0.0693 |
| CACGGTCA | -0.197 |

| Sequence | PBM E-score |
| --- | --- |
| GAAATAGC | 0.0755 |
| CGGATAAA | 0.465 |
| CCAAACTC | -0.0175 |
| AGCCGATA | 0.344 |
| GCCGAAGC | 0.385 |
| CGTTTATA | -0.0024 |
| TTCAGAAA | -0.23 |
| GGCAGTGA | 0.0105 |
| CACGAGGC | -0.131 |
| CCGGCAGA | 0.286 |
| ATAACCGA | 0.388 |
| GATTCGGC | 0.393 |
| CGGAACTA | 0.449 |
| ACCGGAAA | 0.384 |
| GCTCGGCC | 0.289 |
| GCGGATAC | 0.367 |
| AGCCAGAT | 0.0138 |
| GGTTCGCA | 0.0434 |
| CCCTACAA | -0.218 |
| TAGGAAGA | -0.21 |
| AGATTCCT | -0.216 |
| CTTCGAAC | -0.00115 |
| CCTGGTCC | -0.116 |
| ACCCGAAT | 0.425 |
| CGGGTAGA | 0.389 |

| Sequence | PBM E-score |
| --- | --- |
| CTTTCGTC | -0.0646 |
| AGACCCGG | 0.305 |
| TCGGCCGA | 0.419 |
| GCGGATAA | 0.403 |
| CCAACTTA | -0.00182 |
| ATTAACCC | 0.212 |
| AAAGGGTC | -0.0434 |
| GGGCCGAA | 0.314 |
| TGACGGAA | 0.312 |
| CTACGGAA | 0.222 |
| GCGGTGCA | -0.283 |
| GTTCTATA | -0.173 |
| CGGATCGA | 0.404 |
| ACCCCGGA | 0.232 |
| ATTCCGGA | 0.405 |
| CCACCCGC | 0.194 |
| AGTATCTC | -0.0258 |
| CGCGGAAA | 0.316 |
| AGATGAGA | -0.103 |
| CCGGAAAA | 0.441 |
| ACACGAAG | 0.00748 |
| ATTAGCCC | -0.0135 |
| ACTATCCT | -0.0638 |
| ACGGAAGC | 0.337 |
| CACTTCCA | -0.0868 |

| Sequence | PBM E-score |
| --- | --- |
| TTCCACAA | 0.0123 |
| CCGGGATA | 0.292 |
| CAGTTCGA | -0.262 |
| GCGAAAGA | -0.166 |
| ACTCATCT | -0.224 |
| CTTAGAAC | -0.0637 |
| ACATCCGT | 0.348 |
| AAATCCGG | 0.332 |
| AGGAATCA | -0.00647 |
| GCCGGAGC | 0.283 |
| TCGGAAGA | 0.455 |
| TGGATACA | -0.147 |
| GAACGGTC | 0.148 |
| CTCCGGAG | 0.304 |
| ACGACGCG | -0.0636 |
| AGATCTGG | -0.188 |
| CGTTCGGC | 0.368 |
| CCGCGGAA | 0.352 |
| AGAACTTG | -0.161 |
| CGATCAAA | 0.0532 |
| CGGTAACA | 0.238 |
| CCGAGTAG | 0.391 |

— the supplement of paper PMC3334620
